# Screens deposited in PubChem by National Center for Advancing Translational Sciences (NCATS).
# RORg inh = inhibitors of mouse ROR gamma transcriptional activity; AID 2551; Drosophila S2 Gal4-RORgamma UAS-luciferase reporter, 20 h; P51450; 5.4% of 310,000 active; Potency, µM (doses to about 53.6 µM), for inactives: at the top dose activity change, negative = inhibition, actives largely listed as inhibitors; further: on the % scale 0 is the no-effect control and ±100 the full control effect; nearly all actives have a fitted effect of over 60% in size
# Target sequence (P51450 whole entry, looked up, the tested form may be a part): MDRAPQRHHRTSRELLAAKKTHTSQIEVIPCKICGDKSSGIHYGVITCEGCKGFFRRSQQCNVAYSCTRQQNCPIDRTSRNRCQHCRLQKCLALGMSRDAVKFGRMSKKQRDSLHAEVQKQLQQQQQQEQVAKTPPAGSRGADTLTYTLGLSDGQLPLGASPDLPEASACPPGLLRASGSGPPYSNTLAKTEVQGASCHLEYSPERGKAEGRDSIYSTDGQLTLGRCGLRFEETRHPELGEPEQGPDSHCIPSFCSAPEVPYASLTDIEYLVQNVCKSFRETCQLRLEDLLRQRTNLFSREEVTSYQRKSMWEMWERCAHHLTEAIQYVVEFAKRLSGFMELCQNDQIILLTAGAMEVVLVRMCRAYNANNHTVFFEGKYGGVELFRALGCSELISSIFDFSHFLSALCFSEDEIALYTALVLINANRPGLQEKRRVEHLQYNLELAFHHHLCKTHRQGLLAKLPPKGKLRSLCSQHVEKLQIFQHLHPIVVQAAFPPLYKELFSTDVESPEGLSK
#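 Luciferase reporter read in Schneider cells carrying Gal4-RORγ (mouse) and UAS-Photinus luciferase; cells given compound 1 h before 700 uM copper sulfate induction, then incubated 20 h at ambient temperature.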
# MCF10A rereplic = inducers of DNA re-replication in MCF 10A breast cells; 2.9% of 350,000 active; MCF 10A DNA re-replication, Hoechst nuclear intensity, 48 h; AID 624296; Potency, µM (highest dose often 46.1 µM), for the others: top-dose activity, positive = re-replication, actives largely listed as activators; further: % of control where 0% means no effect; nearly all actives have a fitted effect of over 50% in size
# SW480 rerep = DNA re-replication induction in SW480 cells; SW480 DNA re-replication, Hoechst DNA content imaging, 48 h; Potency, µM (titrated, usually from 46.1 µM), inactives show at the top dose re-replication activation, hits mostly activators; 1.8% of 340,000 active; AID 624297; further: % of control where 0% means no effect; nearly all actives have a fitted effect of over 55% in size
#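 Image-based read-out: total Hoechst fluorescence of nuclei (405 nm excitation, 500-530 nm emission), with hits raising the fraction of high-intensity nuclei. SW480 colon cells incubated 48 hr with compounds at 37 C.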
# Gal4-VP16 FLuc = inhibits Gal4-VP16 luciferase reporter, ROR gamma counter-screen | Potency, µM (top dose mostly 53.6 µM), for inactives: at the top dose activity, negative = inhibition, hits mostly inhibitors | Drosophila S2 Gal4-VP16 UAS-luciferase, luminescence, 20 h | AID 2546 | 3.5% of 310,000 active;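 further: Gal4-VP16 expression switched on by copper sulfate through the metallothionein promoter; on the % scale 0 is the no-effect control and ±100 the full control effect; nearly all actives have a fitted effect of over 50% in size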
# ELG1 DNA repair = inhibitors of ELG1-dependent DNA repair in HEK293T cells | HEK293T ELG1-luciferase reporter, luminescence, 16 h; DNA damage induced by 5-fluorouridine | 2.3% of 330,000 active | Potency, µM (titrated, usually from 46.1 µM), for the others: at the top dose activity change, negative = inhibition, actives largely listed as inhibitors | AID 504467; further: on the % scale 0 is the no-effect control and ±100 the full control effect; nearly all actives have a fitted effect of over 55% in size
#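 DMSO vehicle served as the neutral condition. Each well held 2,000 cells given 5-fluorouridine plus compound; after 16 hr at 37 °C/5% CO2, ONE-Glo was added and luciferase measured 30 min later.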
# Active calls of the source: *; ? = inconclusive; nt = not tested or not shown; [ ] = dose if it differs, or a comment. Compounds with a hit are over-represented: about 10% of the library has one in this group of screens. The call rests on the fitted dose curve; in most records, active means well fitted curve in the direction sought with a large enough effect; inconclusive means small, poorly fitted or top-dose-only effect, or another doubt; inactive means no such curve, though single readings can be large; an effect the other way counts as inactive or inconclusive. Potency means the concentration at half of the fitted maximal effect.
SMILES,RORg inh,MCF10A rereplic,SW480 rerep,Gal4-VP16 FLuc,ELG1 DNA repair
CC(C)c1ccc(/C=C2\SC(=O)N(CC(=O)NC3C=CS(=O)(=O)C3)C2=O)cc1 (centres undefined),?,-6%,-8%,4.5µM*,?
N#C/C(=N\Nc1cc(Cl)cc(Cl)c1)c1nnc2n1CCCCC2,6.3µM*,?,-9%,6.3µM*,-14%
Cn1c(Cl)c(/C=N/OC(=O)c2ccccc2Cl)c2ccccc21,0%,-3%,-4%,-8%,?
CC(=O)c1c(C)nc(Nc2nc(C)c3cc(C)ccc3n2)nc1C,4µM*,1%,-19%,?,?
CCn1cc(C2=NC(C(C)C)CO2)c2ccccc21 (centres undefined),10µM*,-5%,3%,?,28%
COc1ccc(C2/C=C\CN(C(=O)C3CC3)[C@H](Cc3ccccc3)C(=O)N2Cc2ccc(F)cc2)cc1 (some centres undefined),11µM*,-26%,0%[9.22 µM],-20%,6%
COc1ccc(/C=C2\SC(=S)N(CCC(=O)N3CCCCC3)C2=O)cc1,-9%,6%,5%,1%,3%
CC1CCCCC1Nc1nc2ccc(Cl)cc2n2cnnc12 (centres undefined),-15%,?,?,-4%,?
Cc1cc(C)cc(NC(=O)C2(c3ccccc3)CC2(Cl)Cl)c1 (centres undefined),7%,?,?,-5%,-6%
CCOC(=O)N1CCN(C(=O)COC(=O)Cc2ccc(Cl)cc2)CC1,-28%,?,-26%,8%,2%
O=C1NC(c2cccc3ccccc23)Nc2ccc(Cl)cc21 (centres undefined),nt,?,0.73µM*,nt,nt
Cc1ccc(-n2c(SCC(=O)N3CCCc4ccccc43)nnc2-c2cccnc2)c(C)c1,-1%,4%,-9%,-3%,-18%
CCOC(=O)c1cnc2c(-c3ccccc3)cnn2c1N,1.6µM*,15%,-3%,11µM*,?
N#CCCCc1cc2ccccc2cn1,nt,2%,-8%,nt,?
Cc1ccc(-c2cc(=O)c3cc(Cl)ccc3[nH]2)cc1,-11%[96.6 µM],nt,nt,2%[96.6 µM],?
Cc1ccc(/C(N)=N/OC(=O)c2ccc(C)cc2Cl)cc1,4.5µM*,0%,nt,10µM*,?
COc1ccc(/C=N/NC(=O)c2cccnc2)c2ccccc12,1.3µM*,5%,-3%,-19%,-12%
CCCCC1CCC(C(=O)OC(C)C(=O)Nc2ccc(NC(C)=O)cc2)CC1 (centres undefined),1%,1%,9%,-1%,15%
O=C(c1ccc(Cl)c(S(=O)(=O)N2CCCCC2)c1)N1CCN(c2ccccc2)CC1,21%,5%,1%,-6%,?
CCc1cccc(OCC(=O)Nc2ccc(C)c(S(=O)(=O)N3CCCCCC3)c2)c1,nt,-27%,-266%,nt,0%
COc1ccc2c(c1OC)C(=O)N1c3ccccc3C(=O)OC21 (centres undefined),20%,nt,nt,11%,nt
CC(C)CNC(=O)c1cccc(NC(=O)Cc2ccc(Cl)cc2)c1,40%,-72%,-127%,-11%,?
Cc1ccc(Oc2c(CO)c(-c3ccccc3)nn2C)cc1,21%,21%,?,8%,?
Cc1cc(C)cc(NC(=O)/C=C/c2ccc([N+](=O)[O-])s2)c1,0%,4.1µM*,?,-12%,-1%
COc1cc(OC)c2c(-c3cccc(-c4ccc(OC)c(F)c4)c3)cc(=O)oc2c1,6%,?,1.5µM*,-12%,25%
SMILES,RORg inh,MCF10A rereplic,SW480 rerep,Gal4-VP16 FLuc,ELG1 DNA repair
Cc1cc(OC(C)C(=O)N/N=C/CC(C)c2ccccc2)ccc1Cl (centres undefined),?,?,-1%,-22%,-6%
O=c1oc2c3c4c(cc2c2c1CCC2)OCCN4CCC3,3%,?,?,4%,-16%
CCN(c1ccccc1)S(=O)(=O)c1ccc(C(=O)Oc2ccc(C(C)=O)cc2)cc1,?,-1%,-175%,10µM*,13%
O=c1[nH][nH]c(=S)n1C1CCCCC1,11µM*,-40%,-28%,?,23%
S=C(NCCc1ccccc1)Nc1cccc2cnccc12,5µM*,18%,-2%,4.5µM*,1.5µM*
Cc1cc(C)c(C(N)=O)c(Nc2cccc3ccccc23)n1,2.8µM*,-3%,1%,?,-1%
O=C1C2C3C=CC(CC3)C2C(=O)N1/N=C/c1c[nH]c2ccccc12 (centres undefined),21%,8%,-1%,-8%,?
COc1ccc2nc(NC(=O)CCc3cc(OC)c(OC)c(OC)c3)sc2c1,31%,1%,9%,-1%,10µM*
Cc1sc2ncnc(SCC(=O)NC(=O)c3cccn3C)c2c1C,4.5µM*,26%,-1%,-7%,-3%
CC(C)Oc1ccc(C(=O)Nc2ccc(S(=O)(=O)N3CCN(C)CC3)cc2)cc1,27%,?,?,-12%,?
COc1cc(/C=C2/CC/C(=C/c3ccc(O)c(OC)c3)C2=O)ccc1O,-41%,?,3%,?,?
COC(=O)CSc1nnc2n1C(C)(C)Cc1ccccc1-2,33%,5%,-1%,-4%,-4%
Cc1cc(NC(=S)NC(=O)C2CC2)ccc1Br,2.5µM*,?,-2%,2.5µM*,?
CNc1ccccc1C(C)(C)c1cc(-c2cccc([N+](=O)[O-])c2)no1,23%,?,?,1%,1.5µM*
CCCN(C(=O)CSc1nc2ccccc2n1CC)C1CCS(=O)(=O)C1 (centres undefined),28%,2%,-19%,-4%,?
COc1ccc(-n2c(SC)nc3sc4c(c3c2=O)CCN(C)C4)cc1,-1%,?,15%,-11%,-3%
Cc1cc(C)cc(-n2c(C)c3c(C)nnc(C)c3c2C)c1,-37%,10%,23µM*,-4%,-19%
Cc1ccc(-c2csc(N3CCN(c4ccc5nc(-c6ccncc6)n(CCN6CCCCC6)c5c4)CC3)n2)cc1,?,?,?,-5%,?
CCCSc1cc(NCCOC(C)=O)c([N+](=O)[O-])c2nonc12,-35%,-6%,-8%,14%,-1%
Cc1c(C(=O)N2CCOCC2)sc(NC(=O)CCl)c1C#N,13µM*,?,25%,?,?
O=C(NCCc1cscn1)C1CCC(=O)N(Cc2ccc(Cl)cc2)C1 (centres undefined),20µM*,-8%,-1%,?,0%
C/C(=N\NC(=O)Cc1ccc(Cl)cc1)c1cccnc1,8%,-5%,-16%,16%,6%
